Test results taken from PubChem BioAssay AID651650 (Sanford-Burnham Center for Chemical Genomics, 2012).

Biological target: Neuropilin-1 (Homo sapiens) (UniProt O14786)
Test: blockers of CendR peptide binding to NRP-1 – biochemical, FP and AlphaScreen panel, dose response (AID 651650)
Conditions: NRP-1 b1b2 / RPARPAR peptide binding, FP or AlphaScreen; run 1, at 100 µM (top of the series)

Neuropilin-1 (Homo sapiens), sequence (O14786 whole entry, looked up): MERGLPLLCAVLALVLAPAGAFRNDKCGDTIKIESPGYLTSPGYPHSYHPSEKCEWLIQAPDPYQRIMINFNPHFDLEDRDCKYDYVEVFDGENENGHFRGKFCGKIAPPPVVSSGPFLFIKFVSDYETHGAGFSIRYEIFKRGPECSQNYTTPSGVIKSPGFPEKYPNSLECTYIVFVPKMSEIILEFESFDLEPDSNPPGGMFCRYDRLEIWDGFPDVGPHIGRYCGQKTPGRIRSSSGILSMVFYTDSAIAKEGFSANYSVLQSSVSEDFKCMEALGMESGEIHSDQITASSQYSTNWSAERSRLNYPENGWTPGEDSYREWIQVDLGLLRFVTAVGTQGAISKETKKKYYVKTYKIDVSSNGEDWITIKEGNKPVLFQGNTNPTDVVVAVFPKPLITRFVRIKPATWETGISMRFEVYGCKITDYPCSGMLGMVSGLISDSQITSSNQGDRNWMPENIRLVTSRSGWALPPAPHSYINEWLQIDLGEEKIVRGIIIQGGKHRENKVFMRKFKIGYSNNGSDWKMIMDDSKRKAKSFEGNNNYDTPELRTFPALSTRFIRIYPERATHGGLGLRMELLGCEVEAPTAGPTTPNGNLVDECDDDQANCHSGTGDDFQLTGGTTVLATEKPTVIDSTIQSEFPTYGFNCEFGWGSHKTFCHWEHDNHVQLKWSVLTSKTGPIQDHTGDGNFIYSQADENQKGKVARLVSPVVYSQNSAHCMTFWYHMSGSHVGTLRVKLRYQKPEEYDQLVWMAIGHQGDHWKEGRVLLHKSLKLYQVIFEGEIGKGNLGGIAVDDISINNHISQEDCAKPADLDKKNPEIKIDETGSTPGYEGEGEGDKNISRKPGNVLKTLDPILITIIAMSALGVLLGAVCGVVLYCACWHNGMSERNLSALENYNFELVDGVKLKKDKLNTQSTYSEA

SMILES | inhibition [%]
O=[N+]([O-])c1cc(-c2csc(NCCc3nc4cc(C(F)(F)F)ccc4n3CCCO)n2)ccc1Cl | 33.1
Cc1ccc(Cl)cc1N1CCN(C(=O)c2cccc3c(=O)c(C)c(-c4ccccc4)oc23)CC1 | 20.7
Cn1c(SCc2nc3ccccc3s2)nnc1-c1cccs1 | 65.1
O=C(O)c1cccc(N2C(=O)c3cc([N+](=O)[O-])cc4cc([N+](=O)[O-])cc(c34)C2=O)c1 | 32.7
Cc1nc(SCc2ccc(C(=O)O)cc2)nc2c1CCCC2 | 41.7
Cc1ccccc1S(=O)(=O)Nc1nc2ccccc2nc1NCCO | 25.8
NC(N)=NCCC[C@H](NC(=O)OCc1ccccc1)C(=O)O | 17.2
Cc1cccc(-c2noc(CSc3ccccc3)n2)c1 | 0.214
O=C1N[C@H](Cc2c[nH]c3ccccc23)COC(=O)[C@H](Cc2ccc(F)cc2)C/C=C\C[C@H]1CC(=O)N(CCO)Cc1ccccc1 | 41.5
CC(C)(C)C(=O)c1cnc(Nc2ccccc2)s1 | -10.5
Cc1onc(-c2ccc(Cl)cc2Cl)c1-c1csc(COc2ccccc2)n1 | 65.6
O=C(Nc1ccccc1N1CCOCC1)c1ccc(N2CCCC2=O)cc1 | 46.3
CC(=O)Nc1ccc(NC(=O)C2CC(=O)N=C(N)S2)cc1 (centres undefined) | 95.5
CNC(=O)Nc1ccccc1C(=O)NCc1ccccc1 | 25.7
CCOC(=O)C[C@H]1c2cc(C(F)(F)F)ccc2S(=O)(=O)N1Cc1ccccc1 | 59.5
CCOC(=O)C1CCN(Cc2ccc3ccccc3c2)CC1 | 52.3
Cc1cc(C)cc(N(CCC(=O)O)S(=O)(=O)c2ccc3ccccc3c2)c1 | 38.7
COC(=O)C1=C(C)NC(C)=C(C(=O)OC)C1C(=O)OC(C)C(=O)c1ccccc1 (centres undefined) | 12.9
O=C(/C=C/c1ccccc1)c1ccccn1 | -2
O=C(NCCCN1CCCCCC1)c1ccc(CS(=O)(=O)Cc2ccccc2F)o1 | 40.3

SMILES | inhibition [%]
Cc1onc(-c2ccccc2)c1C(=O)Nc1c(C)n(C)n(-c2ccccc2)c1=O | 28.1
CCCCC1CCC(C(=O)NC2CCS(=O)(=O)C2)CC1 (centres undefined) | 16.6
CCN1C(=O)C(=O)c2cc(C)ccc21 | 13.5
C=CCNC(=O)c1onc(CSc2ccc(F)c(F)c2)c1C(=O)NCC=C | 38.7
O=C(Nc1cccc(C(F)(F)F)c1)C1Cc2c(-c3cccc(F)c3)ccnc2O1 (centres undefined) | 18.4
CCN(C[C@H]1N[C@@](CC)(C(=O)OC)[C@H]2C(=O)N(C)C(=O)[C@@H]12)S(=O)(=O)c1ccc(OC)cc1 | 30.5
CCOc1ccccc1N1CCN(C(=O)c2ccncc2)CC1 | -22.8
O=C(Nc1ccc(F)cc1)c1cc(S(=O)(=O)Nc2ccc(F)cc2)cs1 | 2.95
Cc1c(CC(=O)O)c(=O)oc2cc(OCc3ccc(F)cc3Cl)ccc12 | -12.1
C=CCOc1ccc(C2/C(=C(\O)c3c(C)[nH]c(C(=O)OC)c3C)C(=O)C(=O)N2CCN(C)C)cc1 (centres undefined) | 3.64
NCCCC[C@H]1CN=C(N)N1CCC12CC3CC(CC(C3)C1)C2 | 70.7
CCn1c(SCC(=O)c2ccccc2)nnc1-c1cccs1 | 45.2
COc1ccc(C2CC(O)(c3ccccc3)Oc3cc(OC)ccc32)cc1 (centres undefined) | 7.29
Cc1csc(NC(C)c2nc3cc(C(F)(F)F)ccc3n2CCOCCO)n1 (centres undefined) | 20
O=C(O)CCCC(=O)N1CCc2cc(S(=O)(=O)N3CCc4ccccc43)ccc21 | -2.42
CC1CCC(NC(=O)CSc2nncn2C)CC1 (centres undefined) | 19.2
Cc1cc2cc(CNC(=O)c3ccc(S(=O)(=O)N4CCOCC4)cc3)ccc2n1C | 18.3
O=c1oc(Nc2ccccc2F)nc2ccccc12 | 25.1
O=C(O)CCSc1nnc(COc2cccc3cccnc23)n1-c1ccccc1 | 52.3
